Bioassay records: PubChem, several laboratories
Mdm2 MdmX PPI: human Mdm2/MdmX binding inhibition. O15151+Q00987. SaOS-2 split-luciferase Mdm2/MdmX complementation, luminescence. inhibition, % at 8 µM. 330,000 tested, 3% active. AID 485346;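 active means inhibition of at least 50% at 8 µM in the primary screen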
MPTP inh: inhibitors of mitochondrial permeability transition pore. isolated mouse mitochondria, Ca2+ swelling absorbance, 30 min. inhibition, % at 10 µM. 360,000 tested, 1.4% active;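 active means inhibition of 50% or more, scaled per plate between neutral and stimulator controls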
CSC inhib: blocks cancer stem cells; inhibition, % at 7.5 µM; 300,000 tested, 1.1% active; AID 2717; cancer stem cell-like cells viability, luminescence; in the data active means inhibition above about 75%; tested in HMLE shEcad cells
Beta cell apopt: beta cell apoptosis inhibition | AID 435005 | 300,000 tested, 0.8% active | INS-1E cytokine-induced death, ATP luminescence, 48 h; percent of positive-control rescue, neutral wells zero | protection from apoptosis, % (test concentration not listed);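 active means Every replicate reaches about 75%, or at least half do and their mean reaches it too, limit read from the data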;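 further: higher means more ATP so stronger rescue from cytokine killing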
Gli-Sufu block: antagonists of Gli-Sufu signaling; Sufu-KO-LIGHT fibroblasts, Gli luciferase reporter luminescence; inhibition, % at 5 µM; 340,000 tested, 0.74% active; AID 588413;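 active means inhibition above about 55%, limit read from the data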
GRIN3A LBD mod: NR3A (human) ligand-binding domain modulation | NR3A LBD differential scanning fluorimetry, Tm shift; 0% = protein alone, 100% = glycine-bound protein | Tm shift relative to glycine control, % at 25 µM | 340,000 tested, 2.5% active | AID 1259313;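 active means melting temperature shift of at least 10% of the positive control shift, at one fixed dose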
MPTP counter: mitochondrial membrane potential, counter-screen; shares compounds with MPTP inh; inhibition, % at 10 µM; 5,000 tested, 78% active; isolated mitochondria, Rhodamine 123 fluorescence; in the data active means inhibition above about 22%
MPTP swell DR: dose response confirmation of mitochondrial permeability transition pore inhibitors; shares compounds with MPTP inh; isolated mitochondria swelling, absorbance; IC50, µM; 780 tested, 58% active; in the data active means IC50 below about 20 µM
MPTP counter DR: MPTP inhibitor counter-screen activity, dose response. isolated mitochondria counterscreen, fluorescence read-out. 780 tested, 49% active. AID 651564. shares compounds with MPTP inh. IC50, µM; in the data active means IC50 below about 80 µM
Of the large screens only hits and unclear results are named; the others gave an inactive call (follow-up assays come after a bar, where shown). Rows were chosen to be rich in hits. Some 6.6% of all compounds tested hit in one or more screens of this group.

O=C(O)C1C=CCC(C(=O)O)C1 (stereo not drawn)	none (no result: Mdm2 MdmX PPI, CSC inhib, Beta cell apopt, Gli-Sufu block, GRIN3A LBD mod)
O=C(NCCc1cccc(Cl)c1)c1ccc(Cl)c([N+](=O)[O-])c1	MPTP inh 81 | MPTP counter 94
COC(CNC(=O)C1CCCN1C(=O)OCc1ccccc1)OC (stereo not drawn)	none (no result: Mdm2 MdmX PPI)
Oc1ccccc1-c1nc(/C=C/c2ccccc2)nn1-c1ccccc1	none (no result: Mdm2 MdmX PPI)
O=C(Nc1ccc(Cl)cc1)Nc1nnc(SCc2ccc(Cl)cc2)s1	MPTP inh 85.4 | MPTP counter 24.4
COC(=O)c1cc(NC(=O)Nc2ccccc2)ccc1Cl	MPTP inh 76, GRIN3A LBD mod 39 | MPTP counter 83
Cc1ccc(NC(=O)Nc2nnc(CSCCOc3ccc(Cl)cc3)s2)cc1	MPTP inh 60.3 | MPTP counter inactive | MPTP swell DR inactive | MPTP counter DR <2.5
O=C(Nc1nc(=S)ss1)c1ccc(Cl)cc1Cl	MPTP inh 88 (no result: Mdm2 MdmX PPI, CSC inhib) | MPTP counter 64
CSc1nsc(/C=C/Nc2ccc(F)cc2)c1C#N	MPTP inh 60 | MPTP counter 31
O=C(O)c1ccc(Cn2ccc3ccccc32)o1	none (no result: Beta cell apopt)
CC[C@@H](C)C(NC(=O)OC(C)(C)C)c1cn([C@@H](CCCCNC(=O)OC(C)(C)C)C(=O)N2CCN(C(=O)OC(C)(C)C)CC2)nn1 (stereo partly drawn)	none
COc1ccccc1NC(=O)COc1ccc(/C=N/NC(=O)CSCc2cc(C)cc(C)c2)cc1	none
O=C(NCc1nc2ccccc2[nH]1)c1c(F)c(F)c(F)c(F)c1F	none
CCCCCCCC[n+]1cccc(C(=O)N(CC)CC)c1	none
O=C(/C=C/c1ccco1)NC(=S)Nc1ccc(C(=O)O)cc1	none (no result: CSC inhib, Beta cell apopt)
CCSc1ccc([C@@H]2[C@H]3C(=O)N(C)C(=O)[C@H]3[C@]3(C(=O)OC)CCCCN23)cc1OC	none
Cc1nc2ccc(F)cc2cc1C(=O)Nc1ccc(Cl)c(Cl)c1	MPTP inh 93 (no result: Mdm2 MdmX PPI) | MPTP counter 82
O=c1[nH]c2cc3c(cc2cc1C(c1nnnn1C1CCCCC1)N1CCSCC1)OCCO3 (stereo not drawn)	MPTP inh 63 (no result: Beta cell apopt) | MPTP counter inactive
COCC#Cc1ccc2c(c1)O[C@@H](CN(C)S(=O)(=O)c1cccc(F)c1)[C@@H](C)CN([C@H](C)CO)S2(=O)=O	none (no result: Mdm2 MdmX PPI, CSC inhib, Beta cell apopt, Gli-Sufu block, GRIN3A LBD mod)
CC(=O)c1ccc(NC(=O)Nc2cccc(Cl)c2)cc1	MPTP inh 101, GRIN3A LBD mod 35 | MPTP counter 88
Cc1nnc(SCC(=O)Nc2cccc(S(=O)(=O)N3CCCCC3)c2)s1	none
OCCN1CCN(c2ncnc3c2c(-c2ccccc2)cn3-c2ccc(F)cc2)CC1	none (no result: CSC inhib)
Cc1ccc(-c2cc(-c3n[nH]c(=S)o3)c3ccccc3n2)cc1	MPTP inh 93.6 (no result: Mdm2 MdmX PPI) | MPTP counter 63.5
NC(N)=NCCCC(NC(=O)c1ccccc1)C(=O)Nc1ccc2ccccc2c1 (stereo not drawn)	MPTP inh 81.2 | MPTP counter inactive | MPTP swell DR 8.71 | MPTP counter DR inactive
O=C(NCCCc1ccccc1)Nc1cccc(Cl)c1	MPTP inh 70 | MPTP counter 95
O=C(NC1CC1)c1ccccc1	none (no result: Mdm2 MdmX PPI, CSC inhib, Beta cell apopt, Gli-Sufu block, GRIN3A LBD mod)
CCC(C)(C)NC(=O)CN(C(=O)CCC(=O)Nc1nccs1)c1ccc(C)cc1	none
Cc1ccc(S(=O)(=O)N2CCCOC2CNC(=O)C(=O)NC2CCCC2)cc1 (stereo not drawn)	none
CCOc1ccc(NC(=O)Cn2nnc(-c3ccc(C(N)=O)cc3)n2)cc1S(=O)(=O)N1CCCC1	none (no result: CSC inhib, Beta cell apopt)
C=C1c2ccccc2O[C@H](C(=O)OCC)[C@H]1OC	none (no result: CSC inhib, Beta cell apopt)
CC(=O)Nc1ccc(NC(=O)CSc2ccc(C(F)(F)F)cc2[N+](=O)[O-])cc1	none
O=C([C@H]1O[C@@H](n2ccc(=O)[nH]c2=O)[C@H](O)[C@@H]1O)N1CCN(Cc2ccccn2)CC1	none (no result: Mdm2 MdmX PPI, CSC inhib, Beta cell apopt, Gli-Sufu block, GRIN3A LBD mod)
Cc1cccc(NC(=O)c2n[nH]c([N+](=O)[O-])c2Br)c1C	MPTP inh 87 | MPTP counter 86
COc1ccccc1Oc1ccc(S(=O)(=O)NCc2ccccn2)cc1	MPTP inh 70 | MPTP counter 38
CC(C)c1ccc(OCc2ccc(C(=O)N3CCCC3)o2)cc1	MPTP inh 84 | MPTP counter inactive | MPTP swell DR 12 | MPTP counter DR 18
CCCCC(=O)Nc1ccc2c(c1)nc(CCN1CCN(c3ccccn3)CC1)n2C	none
O=C(COC(=O)c1cc(S(=O)(=O)Nc2ccccc2Cl)ccc1O)Nc1nc2ccccc2s1	MPTP inh 90, GRIN3A LBD mod 24 (no result: Mdm2 MdmX PPI, CSC inhib, Beta cell apopt) | MPTP counter 78
Cc1ccccc1-n1ncc2c(SCC(=O)NC3CCCC3)ncnc21	MPTP inh 80 | MPTP counter 28
COc1ccc(CCC(=O)NNC(=O)c2ccccn2)cc1OC	none (no result: CSC inhib, Beta cell apopt)
O=C(NCc1cc2ccccc2[nH]1)C1CCC(=O)N(CC2CCCCC2)C1 (stereo not drawn)	none (no result: Mdm2 MdmX PPI, CSC inhib, Beta cell apopt, Gli-Sufu block, GRIN3A LBD mod)
O=C(Nc1ccccc1)Nc1cccc(Cl)c1	MPTP inh 96, GRIN3A LBD mod 29 | MPTP counter 87
S=C(Nc1ccc(Oc2ccc(NC(=S)NC3CCCCC3)cc2)cc1)NC1CCCCC1	MPTP inh 70, GRIN3A LBD mod 32 | MPTP counter 52
c1ccc2cc(CSCc3nc4ccccc4[nH]3)ccc2c1	MPTP inh 88.2 | MPTP counter 87.8
O=C(NCc1ccccc1)C1=C[C@@H](C2CC2)C[C@@H](OCc2ccc(CO)cc2)O1	none
Cc1cccc(C(=O)N2CCc3cc(-c4csc(NC(=O)CN5CCCC5)n4)ccc32)c1	MPTP inh 86 | MPTP counter inactive | MPTP swell DR inactive | MPTP counter DR 37
CCCOc1cccc(C(=O)NC(=S)Nc2ccc(N3CCN(C)CC3)cc2)c1	MPTP inh 76 (no result: Beta cell apopt) | MPTP counter inactive | MPTP swell DR 7.1 | MPTP counter DR 39
Cc1ccc(NC(=S)NCc2ccc(Cl)cc2)c(OC(F)F)c1	MPTP inh 62.5 | MPTP counter 97.4
Cc1nnc(NC(=O)c2ccc(C)c(S(=O)(=O)N3CCOCC3)c2)s1	none
COc1ccc(C2C(C#N)=C(C)NC3=C2C(=O)c2ccccc23)cc1 (stereo not drawn)	none
COc1cc(OC)cc(C(=O)N[C@H](C(=O)NCc2ccco2)C(C)C)c1	none
CNc1cncc(-c2cc(OC)c(OC)c(OC)c2)n1	none (no result: Mdm2 MdmX PPI, CSC inhib, Beta cell apopt, Gli-Sufu block, GRIN3A LBD mod)
O=C(NNc1ccccc1[N+](=O)[O-])Nc1cccc(Cl)c1	MPTP inh 84 | MPTP counter 85
CCCCNC(=S)Nc1ccc(C(F)(F)F)cc1	MPTP inh 102 | MPTP counter 82
COc1ccc(C(C)NC(=S)NCc2ccc(F)cc2)cc1OC (stereo not drawn)	none
CCCc1cc(=O)oc2cc(C)cc(O)c12	MPTP inh 78 | MPTP counter 78
COC(=O)c1ccc(NC(=O)N2CCCC(C(=O)c3ccccc3OC)C2)cc1 (stereo not drawn)	MPTP inh 69.6 | MPTP counter 75.4
CC(OCCN1CCCC1)(c1ccc(F)cc1)c1ccc(F)cc1	MPTP inh 76 | MPTP counter inactive | MPTP swell DR inactive | MPTP counter DR inactive
